Here are results for 7 molecules from PubChem BioAssay.

Experiment [1] in a line: viability loss in pontine glioma line – cell-based, SU-DIPG-XXV, MIPE5.0, CellTiter-Glo, qHTS, dose response (AID 1347065; cut-off not given, nearly all actives have AC50 up to about 26 µM;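 note: cells exposed to compound for 48 hours before ATP readout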). Particulars: CellTiter-Glo ATP luminescence. On the technique in general: ATP-based viability assays read luminescence as a measure of living cells.
Experiment [2] in a line: JHH-DIPG-1 glioma cell viability, MIPE5.0 library, CellTiter-Glo luminescence, qHTS (AID 1347067; cut-off not given, nearly all actives have AC50 up to about 26 µM;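 note: cells exposed to compound for 48 hours before readout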). Particulars: JHH-DIPG-1 glioma viability, CellTiter-Glo ATP luminescence.
Experiment [3] is described as follows: sensitizers of A549 cells to miR-34 induction, primary screen, imaging, A549 dox-inducible miR-34, nuclei and caspase counts (AID 1347080). Particulars: A549 miR-34 inducible, Hoechst nuclei count, 48 h.
Experiment [4] in a line: survival rescue of mitochondrial mutant cells in low glucose, primary screen, MELAS cybrids, Rieske KO mouse fibroblasts, CellTiter-Glo (AID 1508586;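 active = mean z-score across replicates of 1.96 or higher in either the MELAS or the Rieske mutant cell line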;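 note: z relative to plate mean and SD of compound and empty wells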).
Experiment [5] concerns the target NAD(+) hydrolase SARM1 (Homo sapiens) (UniProt Q6SZW1). Put plainly: SARM1 TIR NADase inhibitors, cell lysate, NAD-Glo luminescence (AID 1508614;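 active = compound whose remaining NAD level is above about 45 nM, limit read from the data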;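 note: higher remaining NAD means stronger inhibition of SARM1 NADase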). Particulars: SAM-TIR HEK293T lysate NADase, at 1 µM, stronger effect = higher value.
Experiment [6] concerns the target Mitogen-activated protein kinase 7 (Homo sapiens) (UniProt Q13164). Put plainly: ERK5 transactivation activators in reporter cells, primary screen, cell-based, HTS (AID 1508626;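 active = luciferase signal above three times the same-plate solvent-only control wells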;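 note: luciferase driven by Gal4-ERK5 fusion binding five Gal4 sites before minimal TATA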). Particulars: HeLa Gal4-ERK5 transactivation, 18 h, at 5 µM, stronger effect = higher value.
Experiment [7] is described as follows: viability rescue of complex I mutant cybrids, primary screen, cell-based, galactose medium, ATP luminescence (AID 1645843;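 active = z-score of at least 1.8 in each of two replicates, scored against plate mean and spread of sample wells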;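 note: positive z means more ATP and so rescue of galactose-driven cybrid death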). Particulars: complex I mutant cybrid cells, 72 h, stronger effect = higher value.
Experiment [8] in a line: SU-DIPG-VI glioma cell viability, MIPE4.0 library, CellTiter-Glo luminescence, qHTS (AID 1347066; cut-off not given, nearly all actives have AC50 up to about 30 µM;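 note: cells exposed to compound for 48 hours before readout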). Particulars: CellTiter-Glo ATP luminescence.
Experiment [9] in a line: SU-DIPG-XXV glioma cell viability, MIPE5.0 library, qHTS (AID 1347068; cut-off not given, nearly all actives have IC50 up to about 30 µM;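 for IC50: cells exposed to compound for 48 hours before viability readout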). A general note: In qHTS, concentration-response curves come from the screen itself.
Experiment [10] in a line: phospholipid biosynthesis inhibitors in animal cells, primary screen, cell-based, LOPAC library, screen 4 (AID 1347384; call rule not given here). Particulars: phospholipid biosynthesis inhibition screen, at 10 µM.
Where [11] appears, read: stronger effect = lower value, cell number ratio, induced over uninduced.
Setting [12] is: measured here: relative caspase fold change +Dox/-Dox.
[13] abbreviates: measured here: total cells with miR-34 induction, stronger effect = lower value.
[14] abbreviates: measured here: total cells without miR-34 induction.
The mark [15] stands for this setting: MELAS cybrid survival, CellTiter-Glo 48 h, stronger effect = higher value.
[16] abbreviates: Rieske KO mouse fibroblast survival, CellTiter-Glo 72 h.

Where “and” joins values, the source holds several entries; their conditions need not be identical. Equal values may be shown once. Results filed as inconclusive are left out. Calls of active or inactive are those of the source.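 Rule for the calls, unless noted: active = compounds whose cell count with miR-34 switched on is under 0.7 times the count with it off; inactive = the rest.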 Peptide text beside a SMILES is read from it.

Chain of NAD(+) hydrolase SARM1 (Homo sapiens) (Q6SZW1 whole entry, looked up, the tested form may be a part): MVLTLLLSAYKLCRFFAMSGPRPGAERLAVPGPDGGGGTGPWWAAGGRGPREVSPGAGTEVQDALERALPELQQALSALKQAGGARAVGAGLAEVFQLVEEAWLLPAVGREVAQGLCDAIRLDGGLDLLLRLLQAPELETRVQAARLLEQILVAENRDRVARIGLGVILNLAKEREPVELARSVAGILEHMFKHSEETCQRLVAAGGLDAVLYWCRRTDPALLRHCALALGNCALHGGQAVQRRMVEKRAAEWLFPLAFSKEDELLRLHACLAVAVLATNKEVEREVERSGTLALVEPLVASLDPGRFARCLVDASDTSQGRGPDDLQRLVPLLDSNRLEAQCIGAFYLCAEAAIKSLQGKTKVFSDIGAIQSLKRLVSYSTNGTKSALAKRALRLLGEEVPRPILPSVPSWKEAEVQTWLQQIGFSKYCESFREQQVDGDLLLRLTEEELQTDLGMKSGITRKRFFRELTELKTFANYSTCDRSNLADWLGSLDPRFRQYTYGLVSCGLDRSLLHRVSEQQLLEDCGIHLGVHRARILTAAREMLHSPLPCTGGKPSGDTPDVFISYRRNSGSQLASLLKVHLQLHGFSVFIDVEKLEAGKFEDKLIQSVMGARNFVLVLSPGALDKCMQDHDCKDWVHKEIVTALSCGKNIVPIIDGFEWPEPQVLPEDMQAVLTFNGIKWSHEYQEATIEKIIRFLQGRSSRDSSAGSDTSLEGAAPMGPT
Chain of Mitogen-activated protein kinase 7 (Homo sapiens) (Q13164 whole entry, looked up, the tested form may be a part): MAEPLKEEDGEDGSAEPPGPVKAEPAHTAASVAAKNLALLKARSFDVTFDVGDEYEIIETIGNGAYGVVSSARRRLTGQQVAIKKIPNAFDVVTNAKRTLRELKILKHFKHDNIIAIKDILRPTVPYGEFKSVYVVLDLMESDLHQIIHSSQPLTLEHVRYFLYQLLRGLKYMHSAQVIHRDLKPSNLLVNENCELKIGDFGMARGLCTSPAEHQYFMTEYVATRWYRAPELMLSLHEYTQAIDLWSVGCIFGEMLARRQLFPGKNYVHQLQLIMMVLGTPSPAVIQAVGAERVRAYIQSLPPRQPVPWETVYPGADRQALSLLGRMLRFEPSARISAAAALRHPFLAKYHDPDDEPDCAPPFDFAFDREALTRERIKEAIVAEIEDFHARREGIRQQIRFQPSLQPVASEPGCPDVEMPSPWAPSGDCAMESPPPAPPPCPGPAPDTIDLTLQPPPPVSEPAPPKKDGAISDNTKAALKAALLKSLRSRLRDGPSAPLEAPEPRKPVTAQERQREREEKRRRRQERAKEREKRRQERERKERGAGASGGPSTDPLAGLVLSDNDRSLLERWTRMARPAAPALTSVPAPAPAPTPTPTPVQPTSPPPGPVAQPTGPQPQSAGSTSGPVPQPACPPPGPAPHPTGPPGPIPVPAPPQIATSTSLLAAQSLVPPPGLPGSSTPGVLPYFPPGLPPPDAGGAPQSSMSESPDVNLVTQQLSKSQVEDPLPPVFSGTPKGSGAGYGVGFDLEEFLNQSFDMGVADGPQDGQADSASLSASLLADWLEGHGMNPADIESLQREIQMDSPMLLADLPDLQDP

By AC50 is commonly meant the midpoint of the concentration-response curve, whichever way the signal moves. As to `CCCOc1ccc2nc(NC(=O)OC)[nH]c2c1`, the results for the AC50 in experiment [1] and in experiment [2] were 0.235 µM (active) and 0.295 µM (active), respectively. In addition, the fold change in experiment [3] (setting [11]) was 1.06 (inactive) and 1 (inactive); in [3] (setting [12]), 1.87 and 1.28. Also, the cell count in experiment [3] (setting [13]) is 2370 and 1800; in [3] (setting [14]), 2250 and 1790. Further, the z-score was -1.88 (inactive) and -2.12 (inactive) in experiment [4] (setting [15]); -0.332 and 1.54 in experiment [4] (setting [16]); -1.72 (inactive) in experiment [7]. Besides, the remaining NAD in [5] was 10 nM (inactive). Besides, in experiment [6], the luciferase signal was 40 AU (inactive).
Take `CCOC(=O)[C@H](CCc1ccccc1)N[C@@H](C)C(=O)N1[C@H](C(=O)O)C[C@@H]2CCC[C@@H]21`: the AC50 in experiment [8] was 16.6 µM (active). Also, the molecule was called inactive in experiment [2] and in experiment [9]. In addition, the fold change is 0.911 (inactive) and 0.827 (inactive) and 0.868 (inactive) in [3] (setting [11]); 1.49 and 3.09 and 1.08 in [3] (setting [12]). In addition, the cell count in experiment [3] (setting [13]) was 9860 and 10700 and 9970; in experiment [3] (setting [14]) it was 10800 and 13000 and 11500. Besides, the z-score in [4] (setting [15]) was -0.258 (inactive) and 0.537; in [4] (setting [16]), -0.11 and 2.28; in experiment [7], 2.63 (inactive) and 0.46 (inactive). In [5], the remaining NAD was 10 nM (inactive). In addition, the luciferase signal in experiment [6] is 316 AU (inactive).
In the case of `CO[C@@]12[C@H](COC(N)=O)C3=C(C(=O)C(C)=C(N)C3=O)N1C[C@@H]1N[C@@H]12`, the AC50 is 9.34 µM (active) in [1] and 3.32 µM (active) in [2]. For the same molecule, the fold change was 1.21 (inactive) and 1.12 (inactive) in experiment [3] (setting [11]); 0.667 and 0.791 in experiment [3] (setting [12]). The cell count in experiment [3] (setting [13]) is 1280 and 1220; in experiment [3] (setting [14]), 1060 and 1090. In addition, the z-score in experiment [4] (setting [15]) was -0.241 (inactive); in [4] (setting [16]), -1.21; in experiment [7], -1.99 (inactive). The remaining NAD in experiment [5] was 10 nM (inactive). Moreover, the luciferase signal in [6] was 44 AU (inactive).
For the molecule `CC1=CC(=O)c2ccccc2C1=O`, the figures for the AC50 in experiment [8] and in experiment [2] were 8.33 µM (active) and 33.2 µM (active), respectively. For the same molecule, the molecule was classed as inactive in [9]. Besides, the fold change in [3] (setting [11]) is 1.24 (inactive) and 1.04 (inactive) and 1.27 (inactive); in [3] (setting [12]), 0.813 and 0.493 and 0.646. Further, the cell count in [3] (setting [13]) is 1500 and 4940 and 494; in experiment [3] (setting [14]), 1210 and 4760 and 388. The values for the z-score in experiment [4] (setting [15]) and in experiment [4] (setting [16]) were -0.194 (inactive) and -1.25, respectively. In addition, in experiment [5], the remaining NAD was 10 nM (inactive). The luciferase signal in experiment [6] is 128 AU (inactive).
`C1CCC(C(CC2CCCCN2)C2CCCCC2)CC1` (configuration not stated): the AC50 in [1] was 10.5 µM (active); in experiment [2], 8.33 µM (active). The fold change was 0.746 (inactive) and 0.859 (inactive) in experiment [3] (setting [11]); 0.891 and 3.18 in experiment [3] (setting [12]). Moreover, the cell count was 5600 and 9890 in experiment [3] (setting [13]); 7500 and 11500 in experiment [3] (setting [14]). Also, the values for the z-score in [4] (setting [15]) and in experiment [4] (setting [16]) were -1.07 (inactive) and 0.712, respectively. In addition, the remaining NAD in [5] was 10 nM (inactive). Further, the luciferase signal in [6] is 140 AU (inactive).
Regarding `COC(=O)[C@H](Cc1ccccc1)NC(=O)[C@@H](N)CC(=O)O` (H-Asp-Phe-OMe), the call in [8] and in experiment [2] was inactive. Also, the fold change in experiment [3] (setting [11]) is 0.869 (inactive); in experiment [3] (setting [12]), 2.93. The cell count in experiment [3] (setting [13]) was found to be 11000; in experiment [3] (setting [14]), 12600. For the same molecule, the remaining NAD in experiment [5] is 10 nM (inactive). Also, in [6], the luciferase signal is 36 AU (inactive).
The IC50 is the point on the concentration scale where inhibition reaches its midpoint. In the case of `CC(C)COCC(CN(Cc1ccccc1)c1ccccc1)N1CCCC1` (configuration not stated), the AC50 in experiment [1] and in experiment [2] was 18.6 µM (active) throughout. For the same molecule, in experiment [9], the IC50 is 16.6 µM (active). In addition, the outcome in [10] was inactive. Further, the z-score in experiment [4] (setting [15]) was -1.13 (inactive) and -0.882 (inactive); in [4] (setting [16]), -0.167 and 0.23; in [7], -0.24 (inactive) and -2.13 (inactive). In addition, the remaining NAD in experiment [5] is 10 nM (inactive). For the same molecule, the luciferase signal in experiment [6] was 280 AU (inactive).
